Measurements: PubChem BioAssay (NCATS)
Values joined by “and” are separate entries in the source; they are usually repeats but may differ in a detail not shown here. Equal entries are not always repeated. Records with an inconclusive call do not appear. Some compounds were tested as several samples or in several runs, with calls that do not always agree. Active and inactive are the calls of the source. Unless noted, calls follow the shape of the dose curve; as a rule, active = well fitted curve in the direction sought with a large enough effect; inconclusive = small, poorly fitted or top-dose-only effect, or another doubt; inactive = no such curve, though single readings can be large; an effect the other way counts as inactive or inconclusive. Peptide text beside a SMILES is read from it.

Key:
[1] = P-glycoprotein substrates identified in KB-8-5-11 adenocarcinoma cell line, qHTS therapeutic library screen (AID 1346987); also: nearly all actives have a fitted effect of over 65% in size; also: potency is read from the fitted curve at half-maximal effect
Method in brief: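 P-gp-mediated resistance screen: KB-8-5-11 cells treated 72 h with compounds in dose-response. CellTiter-Glo viability.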

[2] = NS1 protein of Zika virus - qHTS assay to identify small molecule inhibitors in human HEK 293 cells (AID 1347053); also: nearly all actives have a fitted effect of over 55% in size; also: potency is read from the fitted curve at half-maximal effect
Method in brief: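 HEK 293; 20 h pre-culture, 37 C/5% CO2; cpd 1 h pre-infection; ZIKV MR766, MOI = 0.5, 24 h, 37 C; TR-FRET NS1 readout (two anti-NS1 Abs); norm. to no-virus vs infected.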

[3] = qHTS of pediatric cancer cell lines to identify multiple opportunities for drug repurposing: Primary screen for TC32 cells (AID 1347089); also: nearly all actives have a fitted effect of over 60% in size
Method in brief: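 TC32 cells, 500-1,000/well in growth medium, compound-treated 48 h at 37 °C; viability from CellTiter-Glo luminescence. Primary screen: MIPE 11-point (0.78 nM–46 µM final), NPC 8-point (0.59 nM–46 µM final); confirmatory at 11-point dilutions.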

[4] = qHTS of pediatric cancer cell lines to identify multiple opportunities for drug repurposing: Primary screen for DAOY cells (AID 1347090); also: nearly all actives have a fitted effect of over 55% in size; also: potency is read from the fitted curve at half-maximal effect
Method in brief: (§1)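 Viability measured as metabolically active cells via CellTiter-Glo luminescence following 48 hours of compound exposure, 11-point dilutions in confirmatory testing. 500-1,000 cells/well plated 5 hours before dosing; controls were DMSO and 2.3 µM bortezomib.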

[5] = qHTS of pediatric cancer cell lines to identify multiple opportunities for drug repurposing: Primary screen for SJ-GBM2 cells (AID 1347091); also: potency is read from the fitted curve at half-maximal effect
Method in brief: as §1

[6] = qHTS of pediatric cancer cell lines to identify multiple opportunities for drug repurposing: Primary screen for BT-37 cells (AID 1347094); also: potency is read from the fitted curve at half-maximal effect
Method in brief: (§2)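 Plated cells (500-1,000 per well, growth media) were allowed to settle for 5 hours, treated with compound dilutions for 48 hours, then lysed with CellTiter-Glo for 15 min at room temperature before luminescence reading.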

[7] = qHTS of pediatric cancer cell lines to identify multiple opportunities for drug repurposing: Primary screen for U-2 OS cells (AID 1347096); also: nearly all actives have a fitted effect of over 50% in size
Method in brief: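 Viability after 48 h compound treatment at 37C, 500-1,000 cells/well, read as ATP luminescence with CellTiter-Glo. Primary screens used 11-point (MIPE, 0.78 nM-46 µM) or 8-point (NPC, 0.59 nM-46 µM) final concentrations; follow-up screens used 11-point dilutions.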

[8] = qHTS of pediatric cancer cell lines to identify multiple opportunities for drug repurposing: Primary screen for SK-N-SH cells (AID 1347098); also: nearly all actives have a fitted effect of over 65% in size; also: potency is read from the fitted curve at half-maximal effect
Method in brief: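 Cells (500-1,000/well) rested 5 h, then received compounds for 48 h; metabolically active cells were measured by CellTiter-Glo luminescence. Final concentrations spanned up to 46 µM (MIPE, 11-point) or 0.59 nM-46 µM (NPC, 8-point) in primary screens, 11-point in follow-ups.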

[9] = qHTS of pediatric cancer cell lines to identify multiple opportunities for drug repurposing: Primary screen for NB1643 cells (AID 1347099); also: nearly all actives have a fitted effect of over 50% in size; also: potency is read from the fitted curve at half-maximal effect
Method in brief: as §2

[10] = qHTS of pediatric cancer cell lines to identify multiple opportunities for drug repurposing: Primary screen for SK-N-MC cells (AID 1347093); also: potency is read from the fitted curve at half-maximal effect
Method in brief: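 Metabolically active cells were quantified by ATP-dependent luminescence (CellTiter-Glo, 15 min at room temperature) following 48 h treatment. Cells had been plated at 500-1,000 per well and settled for 5 h beforehand.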

[11] = qHTS of pediatric cancer cell lines to identify multiple opportunities for drug repurposing: Primary screen for NB-EBc1 cells (AID 1347095); also: potency is read from the fitted curve at half-maximal effect
Method in brief: as §2

[12] = qHTS of pediatric cancer cell lines to identify multiple opportunities for drug repurposing: Primary screen for Saos-2 cells (AID 1347097); also: nearly all actives have a fitted effect of over 40% in size; also: potency is read from the fitted curve at half-maximal effect
Method in brief: as §2

[13] = qHTS of pediatric cancer cell lines to identify multiple opportunities for drug repurposing: Primary screen for A673 cells (AID 1347092); also: nearly all actives have a fitted effect of over 45% in size; also: potency is read from the fitted curve at half-maximal effect
Method in brief: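 A673 cells (500-1,000 cells/well) were treated 48 hours at 37 degrees C with compounds at 11-point (0.78 nM to 46 µM) or 8-point (0.59 nM to 46 µM) dilutions. Viability read by CellTiter-Glo luminescence; concentration-response curves fitted.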

[14] = Natriuretic polypeptide receptor (hNpr1) antagonism - Pilot counterscreen GloSensor control cell line (AID 1347045; calls by dose curve; also: series mostly up to about 38 µM)
Method in brief: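 This counterscreen uses HEK293 cells expressing the GIP/pGS-40F cGMP biosensor. Compound-treated cells are challenged with 50 uM sodium nitroprusside, and the luciferase signal is compared before and after stimulation.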

[15] = target: Atrial natriuretic peptide receptor 1 (Homo sapiens) (UniProt P16066); assay: Natriuretic polypeptide receptor (hNpr1) antagonism - Pilot screen (AID 1347049; calls by dose curve;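 also: agonist-evoked cGMP luminescence read 20 min after hNppA addition; series mostly up to about 58 µM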)
Chain of Atrial natriuretic peptide receptor 1 (Homo sapiens) (P16066 whole entry, looked up): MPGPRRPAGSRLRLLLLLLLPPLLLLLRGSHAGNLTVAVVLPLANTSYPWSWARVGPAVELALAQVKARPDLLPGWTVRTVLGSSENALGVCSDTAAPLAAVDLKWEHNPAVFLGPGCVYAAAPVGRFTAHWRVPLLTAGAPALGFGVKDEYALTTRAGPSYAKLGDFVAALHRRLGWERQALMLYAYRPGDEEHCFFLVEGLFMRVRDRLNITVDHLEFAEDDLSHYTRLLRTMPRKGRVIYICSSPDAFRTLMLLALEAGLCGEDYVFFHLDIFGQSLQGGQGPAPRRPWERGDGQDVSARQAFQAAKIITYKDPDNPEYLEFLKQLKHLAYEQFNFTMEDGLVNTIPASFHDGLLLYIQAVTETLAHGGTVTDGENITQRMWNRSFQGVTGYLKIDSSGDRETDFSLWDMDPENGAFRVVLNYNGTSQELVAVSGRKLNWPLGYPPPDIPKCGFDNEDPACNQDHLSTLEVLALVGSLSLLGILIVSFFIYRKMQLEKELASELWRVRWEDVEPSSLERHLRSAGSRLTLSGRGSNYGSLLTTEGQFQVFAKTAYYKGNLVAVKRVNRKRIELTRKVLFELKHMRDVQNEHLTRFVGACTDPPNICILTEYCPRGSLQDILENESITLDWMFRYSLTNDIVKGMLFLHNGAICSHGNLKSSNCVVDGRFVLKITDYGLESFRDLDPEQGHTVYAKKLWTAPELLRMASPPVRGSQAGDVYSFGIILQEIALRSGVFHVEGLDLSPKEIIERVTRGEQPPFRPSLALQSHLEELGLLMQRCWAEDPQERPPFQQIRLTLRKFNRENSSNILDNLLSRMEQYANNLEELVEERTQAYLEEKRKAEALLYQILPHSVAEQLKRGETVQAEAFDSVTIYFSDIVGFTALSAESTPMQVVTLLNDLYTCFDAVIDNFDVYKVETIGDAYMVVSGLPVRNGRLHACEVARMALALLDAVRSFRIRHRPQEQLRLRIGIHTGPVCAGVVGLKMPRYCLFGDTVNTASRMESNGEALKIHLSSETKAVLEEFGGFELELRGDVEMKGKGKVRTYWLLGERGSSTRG
Method in brief: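 HEK293 cells expressing hNpr1 and GloSensor cGMP luciferase, 1500/well, loaded with 2% GloSensor reagent 2 h, compound 30 min at room temperature; luminescence read before and 20 min after 0.1 nM hNppA stimulation.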

[16] = target: Atrial natriuretic peptide receptor 2 (Homo sapiens) (UniProt P20594); assay: Natriuretic polypeptide receptor (hNpr2) antagonism - Pilot subtype selectivity assay (AID 1347050; calls by dose curve)
Chain of Atrial natriuretic peptide receptor 2 (Homo sapiens) (P20594 whole entry, looked up): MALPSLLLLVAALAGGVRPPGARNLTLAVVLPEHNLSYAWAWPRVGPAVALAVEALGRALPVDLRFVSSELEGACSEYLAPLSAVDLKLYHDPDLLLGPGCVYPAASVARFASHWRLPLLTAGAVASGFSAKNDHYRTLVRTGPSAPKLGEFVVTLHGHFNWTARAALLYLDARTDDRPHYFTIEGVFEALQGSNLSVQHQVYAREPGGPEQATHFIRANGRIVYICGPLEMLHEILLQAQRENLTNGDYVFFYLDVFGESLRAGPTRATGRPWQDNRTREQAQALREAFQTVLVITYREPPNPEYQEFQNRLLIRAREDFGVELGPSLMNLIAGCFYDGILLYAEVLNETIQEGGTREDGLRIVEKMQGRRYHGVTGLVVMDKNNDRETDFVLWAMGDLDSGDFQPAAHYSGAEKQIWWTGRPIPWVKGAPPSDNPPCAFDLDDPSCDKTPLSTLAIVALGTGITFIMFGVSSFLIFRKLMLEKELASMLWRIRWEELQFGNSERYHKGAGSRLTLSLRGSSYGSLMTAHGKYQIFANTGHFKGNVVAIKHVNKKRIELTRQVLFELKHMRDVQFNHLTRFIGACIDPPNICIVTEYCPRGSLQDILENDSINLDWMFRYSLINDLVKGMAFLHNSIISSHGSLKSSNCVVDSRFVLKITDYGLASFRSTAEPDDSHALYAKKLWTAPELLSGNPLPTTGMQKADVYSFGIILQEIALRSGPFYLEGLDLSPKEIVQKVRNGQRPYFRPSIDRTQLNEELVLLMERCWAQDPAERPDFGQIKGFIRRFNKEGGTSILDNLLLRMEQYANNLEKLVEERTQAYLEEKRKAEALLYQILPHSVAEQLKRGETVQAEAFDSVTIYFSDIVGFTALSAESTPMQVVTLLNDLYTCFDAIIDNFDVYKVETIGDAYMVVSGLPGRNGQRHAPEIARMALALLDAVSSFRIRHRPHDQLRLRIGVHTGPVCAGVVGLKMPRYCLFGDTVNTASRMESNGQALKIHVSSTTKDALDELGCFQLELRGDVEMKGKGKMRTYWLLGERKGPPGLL
Method in brief: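 HEK293 cells expressing hNpr2 and a GloSensor cGMP luciferase sensor, 1500/well, preloaded 2 h with 2% GloSensor reagent, compound 30 min, then 1 nM hNppC for 20 min. Antagonism from luminescence after versus baseline pre-read; LOPAC in 1:5 titrations.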

[17] = target: Tyrosine-protein phosphatase non-receptor type substrate 1 (Homo sapiens) + Leukocyte surface antigen CD47 (Homo sapiens) (UniProt P78324+Q08722); assay: CD47-SIRPalpha protein protein interaction - Alpha assay qHTS validation (AID 1347059);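 also: bead proximity luminescence from CD47 binding SIRPalpha after compound preincubation with SIRPalpha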
Chain of Tyrosine-protein phosphatase non-receptor type substrate 1 (Homo sapiens) + Leukocyte surface antigen CD47 (Homo sapiens) (P78324 whole entry, looked up): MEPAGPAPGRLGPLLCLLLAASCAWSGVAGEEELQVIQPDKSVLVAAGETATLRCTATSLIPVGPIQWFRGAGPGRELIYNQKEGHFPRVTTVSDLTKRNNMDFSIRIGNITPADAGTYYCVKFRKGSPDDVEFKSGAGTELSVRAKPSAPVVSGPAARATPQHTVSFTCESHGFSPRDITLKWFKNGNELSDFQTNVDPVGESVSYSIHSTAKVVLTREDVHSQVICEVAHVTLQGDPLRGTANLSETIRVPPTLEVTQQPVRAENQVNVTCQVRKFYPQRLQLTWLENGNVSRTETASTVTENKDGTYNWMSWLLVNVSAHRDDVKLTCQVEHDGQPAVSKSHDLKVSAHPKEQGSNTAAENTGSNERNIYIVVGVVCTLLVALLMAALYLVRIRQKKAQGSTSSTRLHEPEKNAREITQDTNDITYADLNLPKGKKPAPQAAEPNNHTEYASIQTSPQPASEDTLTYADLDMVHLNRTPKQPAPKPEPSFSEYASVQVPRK
Chain of Tyrosine-protein phosphatase non-receptor type substrate 1 (Homo sapiens) + Leukocyte surface antigen CD47 (Homo sapiens) (Q08722 whole entry, looked up): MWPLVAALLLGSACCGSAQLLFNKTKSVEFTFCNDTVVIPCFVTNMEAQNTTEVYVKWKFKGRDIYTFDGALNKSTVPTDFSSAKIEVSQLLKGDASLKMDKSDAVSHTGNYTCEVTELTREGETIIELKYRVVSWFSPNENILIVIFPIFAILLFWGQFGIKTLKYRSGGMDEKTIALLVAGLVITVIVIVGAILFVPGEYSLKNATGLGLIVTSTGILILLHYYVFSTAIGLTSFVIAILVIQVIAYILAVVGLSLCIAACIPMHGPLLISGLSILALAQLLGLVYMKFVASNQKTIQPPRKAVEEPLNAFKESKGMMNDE
Method in brief: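 Biotinylated Avi-tagged SIRPalpha (25 nM) preincubated 30 min with compound, then His-tagged CD47 (12.5 nM) added 30 min; AlphaScreen with Ni-NTA acceptor and streptavidin donor beads. PBS pH 7.4, 0.05% IGEPAL, room temperature; 7-point titrations.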

[18] = target: Parathyroid hormone/parathyroid hormone-related peptide receptor (Homo sapiens) (UniProt Q03431); assay: qHTS for PTHR1 Agonists: Optimization Screen against the NCGC LOPAC library (AID 1347079);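 also: GloSensor cAMP luminescence in HEK-293 GP2 cells expressing human PTHR1 with IBMX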
Chain of Parathyroid hormone/parathyroid hormone-related peptide receptor (Homo sapiens) (Q03431 whole entry, looked up): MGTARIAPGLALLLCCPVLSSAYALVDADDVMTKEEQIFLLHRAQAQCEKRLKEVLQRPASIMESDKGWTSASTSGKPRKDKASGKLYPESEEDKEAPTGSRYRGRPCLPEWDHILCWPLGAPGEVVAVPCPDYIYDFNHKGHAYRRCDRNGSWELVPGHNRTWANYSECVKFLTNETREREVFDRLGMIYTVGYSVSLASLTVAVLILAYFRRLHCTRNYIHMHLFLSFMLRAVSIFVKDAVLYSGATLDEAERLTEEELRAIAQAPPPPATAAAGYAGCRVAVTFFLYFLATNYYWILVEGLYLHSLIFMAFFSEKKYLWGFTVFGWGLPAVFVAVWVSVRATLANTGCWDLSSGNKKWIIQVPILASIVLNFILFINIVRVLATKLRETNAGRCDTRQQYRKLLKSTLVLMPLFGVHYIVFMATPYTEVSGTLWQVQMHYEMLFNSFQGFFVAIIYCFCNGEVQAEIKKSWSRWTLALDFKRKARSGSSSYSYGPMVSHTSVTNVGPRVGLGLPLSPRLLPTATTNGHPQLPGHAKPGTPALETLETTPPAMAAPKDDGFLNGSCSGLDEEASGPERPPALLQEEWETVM
Method in brief: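 Compounds were tested across a qHTS titration. PTHR1-expressing GP2 cells report cAMP rises via GloSensor luminescence after 1 hr compound exposure at 37C with IBMX present.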

Measured: Potency

CS(=O)(=O)OCCCCOS(C)(=O)=O
inactive: [1] | [2] | [3] | [4] | [5] | [6] | [7] | [8] | [9]

Cc1cc(=O)c2c(O)c3c(O)cc(=O)c4c3c3c(cc(O)c1c23)C(C)(C)C=4O
inactive: [2] | [8]
active: [1] 1.46 µM and 4.69 µM | [4] 1.16 µM and 18.7 µM | [5] 0.332 µM | [10] 1.3 µM and 1.48 µM | [6] 1.69 µM and 6.85 µM | [11] 5.8 µM and 418 nM | [12] 1.46 µM and 2.09 µM | [9] 1.16 µM and 2.35 µM

Cc1c(C(=O)NN2CCCCC2)nn(-c2ccc(Cl)cc2Cl)c1-c1ccc(Cl)cc1
inactive: [3] | [4] | [7]
active: [1] 20.6 µM | [2] 18.7 µM | [5] 13.2 µM | [10] 21.1 µM and 7.43 µM | [6] 3.85 µM | [8] 27.3 µM and 30.4 µM

Cc1ccc(S(=O)(=O)NC(=O)NN2CC3CCCC3C2)cc1 (stereo not given)
active: [12] 7.5 µM and 18.7 µM
not listed: [3] | [13] | [14] | [15] | [16] | [17] | [18]
inactive: all other assays above

CC1=C(C)C(=O)C(C(CCCCCC(=O)O)c2ccccc2)=C(C)C1=O (stereo not given)
not listed: [9] | [13] | [14] | [15] | [16] | [17] | [18]
inactive: all other assays above

COC(=O)N[C@H](C(=O)N[C@@H](Cc1ccccc1)[C@@H](O)CN(Cc1ccc(-c2ccccn2)cc1)NC(=O)[C@@H](NC(=O)OC)C(C)(C)C)C(C)(C)C
not listed: [13] | [14] | [15] | [16] | [17] | [18]
inactive: all other assays above

N=C(N)c1ccc2cc(OC(=O)c3ccc(N=C(N)N)cc3)ccc2c1
not listed: [13] | [14] | [15] | [16] | [17] | [18]
inactive: all other assays above

COC(=O)[C@H](Cc1ccccc1)NC(=O)[C@@H](N)CC(=O)O (H-Asp-Phe-OMe)
not listed: [13] | [14] | [15] | [16] | [17] | [18]
inactive: all other assays above

CCN(CC)CCOc1ccc(Cc2ccccc2)cc1
inactive: [1] | [2] | [3] | [4] | [10] | [11] | [7] | [12] | [9]

CN(C)c1ccc(O)c2c1C[C@H]1C[C@H]3[C@H](N(C)C)C(=O)C(C(N)=O)=C(O)[C@@]3(O)C(=O)C1=C2O
inactive: [1] | [2] | [3] | [4] | [5] | [11] | [7] | [12] | [8] | [9]

O=C(O)c1cccc(-c2noc(-c3ccccc3F)n2)c1
inactive: [1] | [2] | [3] | [4] | [5] | [11] | [7] | [12] | [8]

Cn1c(NCCN(CCO)CCCc2ccc([N+](=O)[O-])cc2)cc(=O)n(C)c1=O
inactive: [1] | [2] | [3] | [4] | [5] | [6] | [11] | [7] | [12] | [8]

CC(C)(S)[C@@H](N)C(=O)O
not listed: [3] | [14] | [15] | [16] | [17] | [18]
inactive: all other assays above

Clc1ccc(C(Cn2ccnc2)OCc2c(Cl)cccc2Cl)c(Cl)c1 (stereo not given)
inactive: [4] | [5] | [7] | [8]
inactive and 14.8 µM (active): [2]
active: [13] 21.1 µM and 18.7 µM

Cc1cc2cc3c(C)cc(=O)oc3c(C)c2o1
inactive: [1] | [2] | [5] | [6] | [11] | [7] | [12]

Nc1nc(N)c(N=O)c(OCC2CCCCC2)n1
active: [5] 9.35 µM | [10] 3.32 µM | [12] 18.7 µM | [8] 24.1 µM | [9] 18.7 µM
inactive: [14] | [15] | [16] | [2] | [17] | [18]
